Measured values published in PubChem BioAssay (EPA / NIEHS).
Results filed as inconclusive are left out. The source made the active and inactive calls. The calls were made as follows, unless noted: active = hit-call score of the fitted dose curve at least 0.9, where 1 is the maximum; inconclusive = response in the unintended direction; inactive = score below 0.9.

Tests used:
[1] = target: Retinoic acid receptor alpha (Homo sapiens) (UniProt P10276); assay: ATG_DR5_RAR_CIS: Attagene CIS-FACTORIAL HepG2 Assay for human Retinoic Acid Receptor Alpha (RARE), DR5 submotif (AID 2282934; active = hit-call score of the fitted dose curve at least 0.9, where 1 is the maximum; inactive = score below 0.9); details: HepG2 Attagene cis-factorial RARE DR5 reporter, mRNA; actives raise or lower the signal
Retinoic acid receptor alpha (Homo sapiens), sequence (P10276 whole entry, looked up): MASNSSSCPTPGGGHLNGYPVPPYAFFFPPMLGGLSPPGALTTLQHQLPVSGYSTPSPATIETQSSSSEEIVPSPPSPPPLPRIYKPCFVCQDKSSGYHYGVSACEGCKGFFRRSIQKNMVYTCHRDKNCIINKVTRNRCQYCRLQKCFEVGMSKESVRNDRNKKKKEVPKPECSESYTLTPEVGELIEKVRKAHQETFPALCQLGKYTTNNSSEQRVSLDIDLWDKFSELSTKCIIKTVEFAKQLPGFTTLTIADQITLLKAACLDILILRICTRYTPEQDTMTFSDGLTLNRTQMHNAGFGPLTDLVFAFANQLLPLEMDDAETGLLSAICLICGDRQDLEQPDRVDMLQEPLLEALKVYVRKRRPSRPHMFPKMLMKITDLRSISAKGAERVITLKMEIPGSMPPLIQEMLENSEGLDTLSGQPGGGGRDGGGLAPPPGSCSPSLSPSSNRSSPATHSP
How it was run: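 HepG2 cells transiently transfected with multiplexed reporter units under cis (DR5 RARE) promoters, so endogenous transcription factor activity is measured. After 24 h compound exposure, reporter mRNA is quantified by RT-PCR with fluorescent labelling and capillary electrophoresis; bidirectional fitting versus DMSO.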

[2] = target: Oxysterols receptor LXR-alpha (Homo sapiens) (UniProt Q13133); assay: ATG_LXRa_TRANS: Attagene TRANS-FACTORIAL HepG2 Assay for human Liver X Receptor alpha (LXRa) (AID 2282980); details: HepG2 Attagene TRANS reporter, LXRa transactivation
Oxysterols receptor LXR-alpha (Homo sapiens), sequence (Q13133 whole entry, looked up, the tested form may be a part): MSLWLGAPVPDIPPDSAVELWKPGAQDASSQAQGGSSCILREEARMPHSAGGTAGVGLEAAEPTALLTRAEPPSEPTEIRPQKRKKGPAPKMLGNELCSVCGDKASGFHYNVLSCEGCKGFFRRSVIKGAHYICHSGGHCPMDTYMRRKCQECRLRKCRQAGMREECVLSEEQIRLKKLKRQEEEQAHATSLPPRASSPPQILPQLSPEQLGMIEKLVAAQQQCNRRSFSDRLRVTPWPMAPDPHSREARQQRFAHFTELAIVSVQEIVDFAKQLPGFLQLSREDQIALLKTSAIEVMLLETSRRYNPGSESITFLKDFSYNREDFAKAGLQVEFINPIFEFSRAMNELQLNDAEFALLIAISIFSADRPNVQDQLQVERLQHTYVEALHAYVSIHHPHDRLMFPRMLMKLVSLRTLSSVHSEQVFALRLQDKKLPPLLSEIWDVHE
How it was run: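 HepG2 cells were transiently transfected with multiplexed reporter units driven by chimeric LXRa–GAL4 fusion proteins, then dosed for 24 h. Reporter mRNA was quantified by RT-PCR, fluorescent labelling and capillary electrophoresis; gain of signal fitted against DMSO baseline.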

[3] = ATG_M_06_TRANS: Attagene TRANS-FACTORIAL HepG2 Assay for M06 Transcription Factor (Internal Marker) (AID 2282983); details: HepG2 Attagene TRANS M06 internal marker reporter;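 also: reporter transcript level by RT-PCR then capillary electrophoresis fluorescence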
How it was run: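 HepG2 cells transiently transfected with multiplexed GAL4-UAS reporter transcription units; after 24 h compound exposure, reporter mRNA measured by RT-PCR, FAM-labelled primer extension, HpaI digestion and capillary electrophoresis. Gain-of-signal fitted versus DMSO baseline; background control readout.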

[4] = target: human RAR-related Orphan Receptor beta (RORb), RORB (gene 6096) (UniProt Q92753); assay: ATG_RORb_TRANS: Attagene TRANS-FACTORIAL HepG2 Assay for human RAR-related Orphan Receptor beta (RORb) (AID 2283010)
How it was run: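 HepG2 cells were transiently transfected with multiplexed GAL4-UAS reporter units expressing chimeric nuclear receptor–GAL4 proteins, then dosed for 24 h. Reporter mRNA was quantified by RT-PCR with fluorescent labelling and capillary electrophoresis; gain of signal was fitted relative to DMSO.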

[5] = target: human Vitamin D Receptor (VDR), VDR (gene 7421) (UniProt P11473); assay: ATG_VDR_TRANS: Attagene TRANS-FACTORIAL HepG2 Assay for human Vitamin D Receptor (VDR) (AID 2283022)
human Vitamin D Receptor (VDR), VDR (gene 7421), sequence (P11473 whole entry, looked up, the tested form may be a part): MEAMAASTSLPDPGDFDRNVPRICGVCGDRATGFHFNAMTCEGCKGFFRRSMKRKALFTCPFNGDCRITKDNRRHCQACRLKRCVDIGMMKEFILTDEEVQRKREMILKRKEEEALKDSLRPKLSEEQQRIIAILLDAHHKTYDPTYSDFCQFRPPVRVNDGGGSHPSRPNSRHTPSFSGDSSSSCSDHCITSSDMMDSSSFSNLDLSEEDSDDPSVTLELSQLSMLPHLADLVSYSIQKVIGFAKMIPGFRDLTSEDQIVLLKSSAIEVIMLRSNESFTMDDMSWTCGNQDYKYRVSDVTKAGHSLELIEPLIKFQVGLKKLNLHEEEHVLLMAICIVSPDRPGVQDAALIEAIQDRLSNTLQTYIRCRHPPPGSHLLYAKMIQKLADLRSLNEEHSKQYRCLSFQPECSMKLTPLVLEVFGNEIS
How it was run: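 HepG2 cells were transiently transfected with multiple GAL4-UAS reporter units, so signal reflects exogenous chimeric receptor-Gal4 activity. After 24 h compound exposure, reporter mRNA was measured by RT-PCR, fluorescent labelling and capillary electrophoresis, fitted for gain of signal versus DMSO.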

[6] = CCTE_Harrill_HTTr_Viability_MCF7: CCTE's 6-hour Cell Viability Assessment for the High-Throughput Transcriptomics (HTTr) Platform, in MCF-7 cells cultured in DMEM + 10% fetal bovine serum, Harrill Lab (AID 2284010; active = hit-call score of the fitted dose curve at least 0.9, where 1 is the maximum; inactive = score below 0.9)
How it was run: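 Membrane integrity was scored by high-content imaging of propidium iodide dye exclusion after a 6 h exposure across an eight-point dilution series. Data were fitted bidirectionally relative to DMSO as negative control and baseline.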

[7] = target: Bile acid receptor (Homo sapiens) (UniProt Q96RI1); assay: ATG_IR1_CIS: Attagene CIS-FACTORIAL HepG2 Assay for human Nuclear Receptor Subfamily 1 Group H Member 4 (NR1H4), IR1 submotif (AID 2282946; active = hit-call score of the fitted dose curve at least 0.9, where 1 is the maximum; inactive = score below 0.9); details: IR1 reporter transcription, actives raise or lower the signal
Bile acid receptor (Homo sapiens), sequence (Q96RI1 whole entry, looked up): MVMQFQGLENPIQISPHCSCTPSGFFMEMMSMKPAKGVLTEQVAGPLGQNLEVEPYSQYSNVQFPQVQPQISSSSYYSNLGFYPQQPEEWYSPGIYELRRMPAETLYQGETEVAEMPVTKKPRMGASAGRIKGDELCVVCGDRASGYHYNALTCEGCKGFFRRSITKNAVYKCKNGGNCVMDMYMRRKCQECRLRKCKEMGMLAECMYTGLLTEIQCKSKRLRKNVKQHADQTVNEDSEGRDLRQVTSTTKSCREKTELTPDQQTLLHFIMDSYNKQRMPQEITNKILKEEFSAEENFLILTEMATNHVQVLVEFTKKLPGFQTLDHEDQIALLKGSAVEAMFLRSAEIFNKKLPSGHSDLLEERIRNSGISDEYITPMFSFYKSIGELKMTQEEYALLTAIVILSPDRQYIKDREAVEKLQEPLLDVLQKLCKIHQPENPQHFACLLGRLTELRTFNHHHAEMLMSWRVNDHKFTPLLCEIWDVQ
How it was run: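 Transient MRTU transfection, HepG2; 24 h dosing; RNA → RT-PCR → 6-FAM primer extension → HpaI digest → capillary electrophoresis fluorescence. Gain/loss of signal fitted relative to DMSO.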

[8] = ATG_PPRE_CIS: Attagene CIS-FACTORIAL HepG2 Assay for human Peroxisome Proliferator-activated Response Element (PPRE) (AID 2282958; active = hit-call score of the fitted dose curve at least 0.9, where 1 is the maximum; inactive = score below 0.9); details: HepG2 PPRE cis-element reporter, Attagene transcription factor profiling; actives raise or lower the signal
How it was run: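 Read-out: fluorescent reporter mRNA fragments resolved by capillary electrophoresis after RT-PCR. HepG2 cells carried transiently transfected PPRE-driven cis reporter constructs and were dosed for 24 h; gain or loss of signal fitted relative to DMSO.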

[9] = target: Nuclear receptor subfamily 1 group I member 3 (Homo sapiens) (UniProt Q14994); assay: ATG_CAR_TRANS: Attagene TRANS-FACTORIAL HepG2 Assay for human Constitutive Androstane Receptor (CAR) (AID 2282969); details: HepG2 Attagene TRANS-FACTORIAL CAR reporter;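 also: activators raise reporter mRNA above DMSO so AC50 marks induction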
How it was run: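 HepG2 cells transiently transfected with multiplexed GAL4-UAS reporter units expressing chimeric NR-Gal4 proteins; compound exposure 24 h. Reporter mRNA measured by RT-PCR, 6-FAM labelling, HpaI digestion and capillary electrophoresis; gain-of-signal fitted against DMSO baseline.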

[10] = ATG_GAL4_TRANS: Attagene TRANS-FACTORIAL HepG2 Assay for GAL4 (Internal Marker) (AID 2282976); details: HepG2 Attagene TRANS GAL4 internal marker reporter
How it was run: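 HepG2 cells transiently transfected with multiplexed GAL4-UAS reporter constructs were dosed for 24 h. Reporter mRNA was measured by RT-PCR, 6-FAM primer extension, HpaI digestion and capillary electrophoresis, and gain of signal was fitted relative to DMSO.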

[11] = target: Oxysterols receptor LXR-beta (Homo sapiens) (UniProt P55055); assay: ATG_LXRb_TRANS: Attagene TRANS-FACTORIAL HepG2 Assay for human Liver X Receptor beta (LXRb) (AID 2282981); details: HepG2 Attagene TRANS GAL4-LXRb reporter, mRNA
Oxysterols receptor LXR-beta (Homo sapiens), sequence (P55055 whole entry, looked up, the tested form may be a part): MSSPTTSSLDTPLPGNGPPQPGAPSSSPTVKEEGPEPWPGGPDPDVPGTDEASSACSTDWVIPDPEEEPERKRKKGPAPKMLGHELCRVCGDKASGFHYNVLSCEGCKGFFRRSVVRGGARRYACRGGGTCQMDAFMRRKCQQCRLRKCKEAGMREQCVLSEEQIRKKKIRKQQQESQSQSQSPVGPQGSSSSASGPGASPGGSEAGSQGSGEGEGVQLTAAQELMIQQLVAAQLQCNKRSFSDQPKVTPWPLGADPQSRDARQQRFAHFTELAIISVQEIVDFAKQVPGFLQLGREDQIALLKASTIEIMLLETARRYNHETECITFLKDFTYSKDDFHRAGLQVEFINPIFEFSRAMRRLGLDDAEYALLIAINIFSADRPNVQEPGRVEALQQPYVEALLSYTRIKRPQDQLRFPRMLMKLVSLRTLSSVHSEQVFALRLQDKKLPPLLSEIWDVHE
How it was run: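 HepG2 cells transiently transfected with multiple reporter transcription units carrying chimeric NR-Gal4 proteins acting on GAL4-UAS reporters; compound exposure 24 h. Reporter mRNA quantified by RT-PCR, 6-FAM labelling, HpaI digestion and capillary electrophoresis; gain of signal versus DMSO.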

[12] = target: human Peroxisome Proliferator-activated Receptor delta (PPARd), PPARD (gene 5467) (UniProt Q03181); assay: ATG_PPARd_TRANS: Attagene TRANS-FACTORIAL HepG2 Assay for human Peroxisome Proliferator-activated Receptor delta (PPARd) (AID 2283002)
human Peroxisome Proliferator-activated Receptor delta (PPARd), PPARD (gene 5467), sequence (Q03181 whole entry, looked up, the tested form may be a part): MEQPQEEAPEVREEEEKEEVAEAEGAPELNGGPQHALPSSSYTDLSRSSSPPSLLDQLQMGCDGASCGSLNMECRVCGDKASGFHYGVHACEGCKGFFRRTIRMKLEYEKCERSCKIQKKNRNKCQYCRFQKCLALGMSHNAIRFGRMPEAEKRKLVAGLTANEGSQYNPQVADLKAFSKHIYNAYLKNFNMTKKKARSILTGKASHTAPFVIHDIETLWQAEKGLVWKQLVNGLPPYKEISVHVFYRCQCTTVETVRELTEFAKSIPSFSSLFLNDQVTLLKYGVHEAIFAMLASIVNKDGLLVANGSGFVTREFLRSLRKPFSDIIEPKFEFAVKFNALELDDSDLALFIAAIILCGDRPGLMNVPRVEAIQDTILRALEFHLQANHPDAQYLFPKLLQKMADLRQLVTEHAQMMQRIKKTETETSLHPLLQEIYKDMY
How it was run: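 HepG2 cells transiently transfected with multiplexed GAL4-UAS reporter units and exogenous chimeric NR-Gal4 proteins; 24 h compound exposure. Reporter mRNA measured by RT-PCR, 6-FAM labelling, HpaI digestion and capillary electrophoresis; gain of signal versus DMSO.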

[13] = target: human RAR-related Orphan Receptor gamma (RORg), RORC (gene 6097) (UniProt P51449); assay: ATG_RORg_TRANS: Attagene TRANS-FACTORIAL HepG2 Assay for human RAR-related Orphan Receptor gamma (RORg) (AID 2283011);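 as to AC50: potency for induction of reporter transcripts above DMSO so activators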
human RAR-related Orphan Receptor gamma (RORg), RORC (gene 6097), sequence (P51449 whole entry, looked up, the tested form may be a part): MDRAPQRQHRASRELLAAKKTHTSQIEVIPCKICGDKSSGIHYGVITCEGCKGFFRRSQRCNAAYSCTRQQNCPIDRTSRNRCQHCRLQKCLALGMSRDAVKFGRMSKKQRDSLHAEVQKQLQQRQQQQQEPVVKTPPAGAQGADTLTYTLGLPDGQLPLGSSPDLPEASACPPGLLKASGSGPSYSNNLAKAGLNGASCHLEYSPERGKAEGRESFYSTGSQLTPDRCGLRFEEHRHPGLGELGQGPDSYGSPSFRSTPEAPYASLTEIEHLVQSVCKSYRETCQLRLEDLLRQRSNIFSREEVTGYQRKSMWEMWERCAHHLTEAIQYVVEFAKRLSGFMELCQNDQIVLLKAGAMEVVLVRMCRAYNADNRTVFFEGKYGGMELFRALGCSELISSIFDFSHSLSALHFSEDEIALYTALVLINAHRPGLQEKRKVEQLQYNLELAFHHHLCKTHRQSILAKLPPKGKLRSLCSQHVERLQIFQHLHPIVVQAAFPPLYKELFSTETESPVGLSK
How it was run: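 Readout: reporter transcript induction (RT-PCR, fluorescent primer extension, capillary electrophoresis) after 24 h compound exposure of transiently transfected HepG2 cells carrying a RORg-Gal4 chimera and GAL4-UAS reporters; DMSO served as baseline, with increasing signal fitted.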

[14] = target: human Thyroid Receptor alpha (THRa1), THRA (gene 7067) (UniProt P10827); assay: ATG_THRa1_TRANS: Attagene TRANS-FACTORIAL HepG2 Assay for human Thyroid Receptor alpha (THRa1) (AID 2283014)
human Thyroid Receptor alpha (THRa1), THRA (gene 7067), sequence (P10827 whole entry, looked up, the tested form may be a part): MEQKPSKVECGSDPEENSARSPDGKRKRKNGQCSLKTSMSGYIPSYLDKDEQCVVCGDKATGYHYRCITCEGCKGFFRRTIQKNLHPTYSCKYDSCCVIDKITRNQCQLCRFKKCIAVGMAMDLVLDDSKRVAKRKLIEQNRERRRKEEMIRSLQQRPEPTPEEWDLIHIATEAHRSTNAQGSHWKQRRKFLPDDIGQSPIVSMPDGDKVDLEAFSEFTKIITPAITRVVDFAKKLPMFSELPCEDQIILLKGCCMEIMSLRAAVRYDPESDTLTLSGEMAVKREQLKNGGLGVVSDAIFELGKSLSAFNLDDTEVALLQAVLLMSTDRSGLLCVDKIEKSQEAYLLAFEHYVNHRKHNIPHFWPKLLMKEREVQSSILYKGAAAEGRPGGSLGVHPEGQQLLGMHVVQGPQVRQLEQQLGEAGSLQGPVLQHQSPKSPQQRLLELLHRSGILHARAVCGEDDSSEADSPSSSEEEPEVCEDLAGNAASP
How it was run: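 HepG2 cells transiently transfected with multiplexed GAL4-UAS reporter units for exogenous chimeric THRa1-Gal4; reporter mRNA measured 24 h after dosing by RT-PCR, 6-FAM labelling, HpaI digestion and capillary electrophoresis. Gain-of-signal fitted versus DMSO baseline.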

[15] = ATG_XTT_Cytotoxicity: Cytotoxicity Assessment in the Attagene TRANS-FACTORIAL HepG2 Assay (AID 2283584);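 as to AC50: cells exposed to compound for 24 h before reading; active means loss of viability signal versus DMSO baseline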
How it was run: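 HepG2 human liver cells, transiently transfected with multiple GAL4-UAS reporter units, were dosed and read at 24 h by XTT as cell number. Loss of signal was fitted relative to DMSO negative control baseline.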

[16] = TOX21_p53_BLA_p4_viability: Viability Assessment in the Tox21 HCT-116 p53 Agonism Beta-lactamase Assay, Phase 4 (AID 2283597);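 also: hits lower the luminescence signal meaning cytotoxicity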
How it was run: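 HCT116 p53-bla cells (4000/well) rested 5 h at 37C, then received compounds in DMSO (217-fold dilution) for 16 h at 37C, 5% CO2. CellTiter-Glo was added after the CCF4-AM read, and luminescence was read after 30 min at room temperature.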

[17] = ATG_ERE_CIS: Attagene CIS-FACTORIAL HepG2 Assay for Estrogen Response Element (ERE) (AID 2282940; active = hit-call score of the fitted dose curve at least 0.9, where 1 is the maximum; inactive = score below 0.9); details: HepG2 ERE cis-reporter, Attagene RNA transcript; actives raise or lower the signal
How it was run: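 HepG2 cells transiently transfected with cis-promoter-driven multiplexed reporter transcription units report endogenous TF activity. After 24 h compound exposure, reporter mRNA is quantified by RT-PCR with capillary electrophoresis fluorescence; bidirectional fitting versus DMSO baseline.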

[18] = target: Estrogen receptor (Homo sapiens) (UniProt P03372); assay: ATG_ERa_TRANS: Attagene TRANS-FACTORIAL HepG2 Assay for human Estrogen Receptor alpha (ERa) (AID 2282970); details: HepG2 Attagene TRANS ERa GAL4 reporter, mRNA
Estrogen receptor (Homo sapiens), sequence (P03372 whole entry, looked up, the tested form may be a part): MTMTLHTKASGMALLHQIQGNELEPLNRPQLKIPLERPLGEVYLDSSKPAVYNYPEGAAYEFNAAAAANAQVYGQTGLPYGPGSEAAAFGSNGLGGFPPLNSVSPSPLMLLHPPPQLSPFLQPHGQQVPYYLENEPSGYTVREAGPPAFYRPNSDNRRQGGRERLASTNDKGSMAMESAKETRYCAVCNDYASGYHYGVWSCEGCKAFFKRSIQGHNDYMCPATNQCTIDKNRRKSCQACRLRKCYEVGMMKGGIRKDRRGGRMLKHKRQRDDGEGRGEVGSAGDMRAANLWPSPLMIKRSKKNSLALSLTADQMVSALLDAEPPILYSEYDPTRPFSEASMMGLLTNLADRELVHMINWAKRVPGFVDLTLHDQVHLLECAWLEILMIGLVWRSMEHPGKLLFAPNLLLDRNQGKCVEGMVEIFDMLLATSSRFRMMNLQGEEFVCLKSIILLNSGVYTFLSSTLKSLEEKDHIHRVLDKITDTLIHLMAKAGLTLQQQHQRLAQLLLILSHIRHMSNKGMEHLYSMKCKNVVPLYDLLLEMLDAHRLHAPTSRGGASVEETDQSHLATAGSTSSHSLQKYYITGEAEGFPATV
How it was run: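 HepG2 cells transiently transfected with multiplexed GAL4-UAS reporter units; ERa activity read via exogenous chimeric NR-Gal4 protein. After 24 hour compound exposure, reporter mRNA measured by RT-PCR with 6-FAM labelling and capillary electrophoresis; gain-of-signal fitted relative to DMSO.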

[19] = TOX21_p53_BLA_p3_viability: Viability Assessment in the Tox21 HCT-116 p53 Agonism Beta-lactamase Assay, Phase 3 (AID 2283593);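 also: cells exposed to compound for 16 h before reading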
How it was run: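 HCT-116 cells (4000/well) rested 5 h at 37C, then got DMSO compounds by pin tool (217-fold dilution) for 16 h at 37C, 5% CO2. After the bla read, CellTiter-Glo was added and luminescence read at 30 min, room temperature.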

[20] = target: Retinoic acid receptor RXR-alpha (Homo sapiens) (UniProt P19793); assay: ATG_RXRa_TRANS: Attagene TRANS-FACTORIAL HepG2 Assay for human Retinoid X Receptor alpha (RXRa) (AID 2283012)
Retinoic acid receptor RXR-alpha (Homo sapiens), sequence (P19793 whole entry, looked up, the tested form may be a part): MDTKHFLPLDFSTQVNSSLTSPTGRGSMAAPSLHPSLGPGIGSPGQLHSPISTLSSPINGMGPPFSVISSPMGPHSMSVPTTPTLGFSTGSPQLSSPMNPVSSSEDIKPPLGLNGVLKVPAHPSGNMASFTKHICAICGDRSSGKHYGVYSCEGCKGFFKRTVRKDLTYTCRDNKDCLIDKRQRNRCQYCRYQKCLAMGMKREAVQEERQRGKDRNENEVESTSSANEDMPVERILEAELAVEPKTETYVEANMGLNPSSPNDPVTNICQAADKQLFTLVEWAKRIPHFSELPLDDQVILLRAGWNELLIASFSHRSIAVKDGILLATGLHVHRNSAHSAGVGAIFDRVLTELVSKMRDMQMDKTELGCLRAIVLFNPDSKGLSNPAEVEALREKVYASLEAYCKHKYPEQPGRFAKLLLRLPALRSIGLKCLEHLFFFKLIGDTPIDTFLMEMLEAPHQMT
How it was run: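 HepG2 cells transiently transfected with multiplexed GAL4-UAS reporter units and chimeric NR-GAL4 fusions, dosed 24 h. Reporter mRNA measured by RT-PCR, FAM labelling, HpaI digestion and capillary electrophoresis; gain-of-signal fitted relative to DMSO baseline.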

Measured: AC50

COC(=O)c1ccccc1S(=O)(=O)NC(=O)Nc1nc(C)cc(C)n1
inactive: [1] | [2] | [3] | [4] | [5] | [6]

COc1cc(OC)nc(Oc2cccc(Oc3nc(OC)cc(OC)n3)c2C(=O)O)n1
inactive: [7] | [8] | [9] | [10] | [2] | [11] | [12] | [4] | [6]

[Cl][Sb]([Cl])[Cl]
not listed: [5] | [7] | [10] | [17] | [18] | [19] | [20]
inactive: all other assays above

CCCOC(=O)c1ccccc1C(=O)OCCC
active: [17] 49.8 µM | [18] 33.7 µM
not listed: [1] | [3] | [4] | [5] | [9] | [10] | [20]
inactive: all other assays above

O=C=Nc1ccccc1
inactive: [1] | [9] | [10] | [11] | [4] | [20] | [5] | [6]

Oc1ccc(Cl)cc1
inactive: [1] | [9] | [2] | [3] | [13] | [20] | [14] | [5] | [16] | [6]

CCN(CC)C(=S)S
inactive: [17] | [18] | [11] | [3] | [12] | [4] | [13] | [20] | [14]

O=C1Nc2ccc(Cl)cc2C(c2ccccc2)=NC1O (centres undefined)
not listed: [4] | [7] | [8] | [9] | [10] | [13] | [17] | [18]
inactive: all other assays above

COc1cc(OC)c(OC)cc1C=O
inactive: [18] | [10] | [20] | [5] | [19] | [16]
active: [17] 27.6 µM

C=Cc1cccc(CCl)c1
inactive: [17] | [7] | [9] | [13] | [14] | [19] | [16]

O=C(O)CCCc1ccc(N(CCCl)CCCl)cc1
not listed: [1] | [2] | [5] | [9] | [11] | [13] | [14]
inactive: all other assays above

ClCCCCCCCl
inactive: [1] | [2] | [11] | [3] | [4] | [13] | [5] | [15]

CC1(C)C(=O)NC(=O)NC1=O
inactive: [17] | [10] | [4] | [13] | [20] | [14] | [19]

Nc1ccc(Cl)c(Cl)c1
inactive: [11] | [3] | [13] | [20] | [14] | [5] | [19] | [16] | [6]

CC(C)(C)C(=O)CCl
inactive: [17] | [8] | [18] | [2] | [12] | [4] | [20] | [15] | [16] | [6]
active: [13] 134 µM

CCC(C)c1cc([N+](=O)[O-])cc([N+](=O)[O-])c1OC(=O)C=C(C)C (centres undefined)
inactive: [9] | [10] | [3] | [12] | [20] | [19]
active: [7] 26.5 µM | [16] 13.2 µM

O=[N+]([O-])C=Cc1ccccc1
inactive: [9] | [11] | [3] | [4] | [13] | [20] | [14] | [5] | [19]
active: [7] 46.8 µM | [15] 75.7 µM

CC1CCC(=O)O1 (centres undefined)
inactive: [4] | [13] | [14] | [15]

CN(C)CCC#N
not listed: [4] | [7] | [9] | [12] | [18] | [19]
inactive: all other assays above
